In the supplement of paper PMC8728848:
This is one part of a sample in which the strongest signals are shown more often than they occur.

Key:
Test in all cases: glycan array binding signal (z-score within array); higher = stronger binding
Details in all cases: glycan notation: IUPAC condensed, linker removed
[1] = target: GlcNAc(b1-2)Man(a1-3)[GlcNAc(b1-2)Man(a1-6)]Man(b1-4)GlcNAc(b1-4)GlcNAc
In short: (§1)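 The binding signal is a Z-score computed within each array and averaged over linkers. Arrays of the same protein sequence at different concentrations or buffers were also averaged together. Data originate from 3228 arrays in the Consortium for Functional Glycomics database, kept only where the protein sequence was available.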

GlcNAc(b1-3)Gal(b1-4)Glc = target: GlcNAc(b1-3)Gal(b1-4)Glc
In short: as §1

[2] = target: GlcNAc(b1-3)Gal(b1-4)GlcNAc(b1-3)Gal(b1-4)GlcNAc(b1-3)Gal(b1-4)GlcNAc(b1-2)[GlcNAc(b1-3)Gal(b1-4)GlcNAc(b1-3)Gal(b1-4)GlcNAc(b1-3)Gal(b1-4)GlcNAc(b1-6)]Man(a1-6)[GlcNAc(b1-3)Gal(b1-4)GlcNAc(b1-3)Gal(b1-4)GlcNAc(b1-3)Gal(b1-4)GlcNAc(b1-2)Man(a1-3)]Man(b1-4)GlcNAc(b1-4)[Fuc(a1-6)]GlcNAc
In short: as §1

[3] = target: GlcNAc(b1-3)Gal(b1-4)GlcNAc(b1-6)[Gal(b1-3)]GalNAc
In short: as §1

Kdn(a2-3)Gal(b1-3)GalNAc = target: Kdn(a2-3)Gal(b1-3)GalNAc
In short: as §1

Man(a1-3)[Man(a1-6)]Man = target: Man(a1-3)[Man(a1-6)]Man
In short: as §1

[4] = target: Man(a1-3)[Man(a1-6)]Man(a1-6)[Man(a1-3)]Man
In short: as §1

[5] = target: Neu5Ac(a2-3)Gal(b1-3)GalNAc(b1-3)Gal(b1-4)GlcNAc
In short: as §1

[6] = target: Neu5Ac(a2-3)Gal(b1-3)GlcNAc(b1-2)Man(a1-3)[Neu5Ac(a2-3)Gal(b1-3)GlcNAc(b1-2)Man(a1-6)]Man(b1-4)GlcNAc(b1-4)GlcNAc
In short: as §1

[7] = target: Neu5Ac(a2-3)Gal(b1-3)[Fuc(a1-4)]GlcNAc
In short: as §1

[8] = target: Neu5Ac(a2-3)Gal(b1-3)[Neu5Ac(a2-6)]GlcNAc(b1-3)[Fuc(a1-3)[Gal(b1-4)]GlcNAc(b1-6)]Gal(b1-4)Glc
In short: as §1

Neu5Ac(a2-3)Gal(b1-4)Glc = target: Neu5Ac(a2-3)Gal(b1-4)Glc
In short: as §1

[9] = target: Neu5Ac(a2-3)Gal(b1-4)GlcNAc(b1-2)Man
In short: as §1

[10] = target: Neu5Ac(a2-3)Gal(b1-4)GlcNAc(b1-3)Gal(b1-4)GlcNAc(b1-2)Man(a1-3)[Neu5Ac(a2-3)Gal(b1-4)GlcNAc(b1-3)Gal(b1-4)GlcNAc(b1-2)Man(a1-6)]Man(b1-4)GlcNAc(b1-4)GlcNAc
In short: as §1

[11] = target: Neu5Ac(a2-3)Gal(b1-4)GlcNAc(b1-3)Gal(b1-4)GlcNAc(b1-3)Gal(b1-4)GlcNAc
In short: as §1

[12] = target: Neu5Ac(a2-3)Gal(b1-4)GlcNAc(b1-3)Gal(b1-4)GlcNAc(b1-3)Gal(b1-4)GlcNAc(b1-2)Man(a1-3)[Neu5Ac(a2-3)Gal(b1-4)GlcNAc(b1-3)Gal(b1-4)GlcNAc(b1-3)Gal(b1-4)GlcNAc(b1-2)Man(a1-6)]GalNAc
In short: as §1

[13] = target: Neu5Ac(a2-3)Gal(b1-4)GlcNAc(b1-6)[Neu5Ac(a2-3)Gal(b1-3)]GalNAc
In short: as §1

[14] = target: Neu5Ac(a2-3)Gal(b1-4)[Fuc(a1-3)]GlcNAc
In short: as §1

[15] = target: Neu5Ac(a2-3)Gal6S(b1-4)[Fuc(a1-3)]GlcNAc
In short: as §1

Neu5Ac(a2-6)Gal = target: Neu5Ac(a2-6)Gal
In short: as §1

[16] = target: Neu5Ac(a2-6)Gal(b1-4)GlcNAc(b1-2)Man(a1-6)[Gal(b1-4)GlcNAc(b1-2)Man(a1-3)]Man(b1-4)GlcNAc(b1-4)GlcNAc
In short: as §1

[17] = target: Neu5Ac(a2-6)Gal(b1-4)GlcNAc(b1-2)[Neu5Ac(a2-6)Gal(b1-4)GlcNAc(b1-4)]Man(a1-3)[GlcNAc(b1-4)][Neu5Ac(a2-6)Gal(b1-4)GlcNAc(b1-2)[Neu5Ac(a2-6)Gal(b1-4)GlcNAc(b1-6)]Man(a1-6)]Man(b1-4)GlcNAc(b1-4)GlcNAc
In short: as §1

[18] = target: Neu5Ac(a2-6)Gal(b1-4)GlcNAc(b1-3)Gal(b1-4)GlcNAc(b1-2)Man(a1-3)[Neu5Ac(a2-6)Gal(b1-4)GlcNAc(b1-3)Gal(b1-4)GlcNAc(b1-2)Man(a1-6)]GalNAc
In short: as §1

[19] = target: Neu5Ac(a2-6)Gal(b1-4)GlcNAc(b1-3)Gal(b1-4)GlcNAc(b1-3)Gal(b1-4)GlcNAc
In short: as §1

[20] = target: Neu5Ac(a2-6)Gal(b1-4)GlcNAc(b1-3)Gal(b1-4)GlcNAc(b1-3)Gal(b1-4)GlcNAc(b1-2)Man(a1-3)[Neu5Ac(a2-6)Gal(b1-4)GlcNAc(b1-3)Gal(b1-4)GlcNAc(b1-3)Gal(b1-4)GlcNAc(b1-2)Man(a1-6)]GalNAc
In short: as §1

[21] = target: Neu5Ac(a2-6)Gal(b1-4)GlcNAc(b1-3)Gal(b1-4)GlcNAc(b1-3)[Neu5Ac(a2-6)Gal(b1-4)GlcNAc(b1-3)Gal(b1-4)GlcNAc(b1-6)]GalNAc
In short: as §1

[22] = target: Neu5Ac(a2-6)Gal(b1-4)GlcNAc(b1-3)Gal(b1-4)[Fuc(a1-3)]GlcNAc(b1-3)Gal(b1-4)[Fuc(a1-3)]GlcNAc
In short: as §1

[23] = target: Neu5Ac(a2-8)Neu5Ac(a2-8)Neu5Ac(a2-3)[Gal(b1-3)GalNAc(b1-4)]Gal(b1-4)Glc
In short: as §1

Neu5Ac(b1-6)GalNAc = target: Neu5Ac(b1-6)GalNAc
In short: as §1

[24] = target: Neu5Gc(a2-8)Neu5Gc(a2-3)Gal(b1-4)GlcNAc(b1-3)Gal(b1-4)GlcNAc
In short: as §1

B1: LTL (Lotus tetragonolobus), P19664 (protein)
chain: VSFNYTEFKDDGSLILQGDAKIWTDGRLAMPTDPLVNNPKTTRSAGRALYATPVPIWDSATGNVASFVTSFNFLFVIRELKYTPTDGLVFFLAPVGTEIPSGSTGGFLGIFDGSNGFNQFVAVEFDSYHNIWDPKSLRSSHVGIDVNSIMSLKAVNWNRVSGSLEKATIIYDSQTNILSVVMTSQNGQITTIYGTIDLKTVLPEKVSVGFSATTGNPEREKHDIYSWSFTSTLKEPEEQA
[1]
  glycan array binding signal (z-score): -0.3
GlcNAc(b1-3)Gal(b1-4)Glc
  glycan array binding signal (z-score): -0.196
[2]
  glycan array binding signal (z-score): 0.185
[3]
  glycan array binding signal (z-score): -0.142
Kdn(a2-3)Gal(b1-3)GalNAc
  glycan array binding signal (z-score): 0.043
Man(a1-3)[Man(a1-6)]Man
  glycan array binding signal (z-score): -0.207
[4]
  glycan array binding signal (z-score): 0.02
[5]
  glycan array binding signal (z-score): -0.26
[6]
  glycan array binding signal (z-score): -0.099
[7]
  glycan array binding signal (z-score): 0.005
[8]
  glycan array binding signal (z-score): -0.123
Neu5Ac(a2-3)Gal(b1-4)Glc
  glycan array binding signal (z-score): -0.023
[9]
  glycan array binding signal (z-score): 0.022
[10]
  glycan array binding signal (z-score): 2.77
[11]
  glycan array binding signal (z-score): -0.035
[12]
  glycan array binding signal (z-score): 5.64
[13]
  glycan array binding signal (z-score): -0.237
[14]
  glycan array binding signal (z-score): -0.31
[15]
  glycan array binding signal (z-score): 2.84
Neu5Ac(a2-6)Gal
  glycan array binding signal (z-score): -0.162
[16]
  glycan array binding signal (z-score): -0.242
[17]
  glycan array binding signal (z-score): -0.15
[18]
  glycan array binding signal (z-score): 1.11
[19]
  glycan array binding signal (z-score): -0.226
[20]
  glycan array binding signal (z-score): 2.02
[21]
  glycan array binding signal (z-score): 3.76
[22]
  glycan array binding signal (z-score): -0.039
[23]
  glycan array binding signal (z-score): 0.131
Neu5Ac(b1-6)GalNAc
  glycan array binding signal (z-score): -0.326
[24]
  glycan array binding signal (z-score): -0.15
